# Inconclusive results are not listed. Activity calls are given as the source filed them. How the source made its calls: active means hit-call score of the fitted dose curve at least 0.9, where 1 is the maximum; inconclusive means response in the unintended direction; inactive means score below 0.9.
# Tested on: not listed separately
# Experiment: ATG_M_19_TRANS: Attagene TRANS-FACTORIAL HepG2 Assay for M19 Transcription Factor (Internal Marker) (AID 2282974)
# Settings: HepG2 Attagene TRANS-FACTORIAL M19 internal marker reporter
# Summary of the method: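 HepG2 transiently transfected with GAL4-UAS multiplex reporter constructs, exposed 24 h; reporter RNA quantified by RT-PCR, 6-FAM labeling, HpaI digestion and capillary electrophoresis; internal background marker fitted upward versus DMSO.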
row,Structure (SMILES),outcome
1,CCN(N=O)C(N)=O,inactive
2,Brc1ccc(Br)cc1,inactive
3,CCOc1cc(C=O)ccc1O,inactive
4,CCCCCCCCBr,inactive
5,Clc1cccc(Cl)c1,inactive
6,CN(N=O)C(N)=O,inactive
7,OCCCCO,inactive
8,Nc1ccc(Br)cc1,inactive
9,O=c1oc2ccccc2c(O)c1C(CC(O)c1ccc(-c2ccc(Br)cc2)cc1)c1ccccc1 (stereo unspecified),inactive
10,Cc1cc(Cl)ccc1N,inactive
11,O=C(Cl)OCCOCCOC(=O)Cl,inactive
12,C=CCc1ccccc1O,inactive
13,CCOC(=O)C(SP(=S)(OC)OC)c1ccccc1 (stereo unspecified),inactive
14,CCC(C)(C#N)N=NC(C)(C#N)CC (stereo unspecified),inactive
15,CS(=O)(=O)c1ccc(C(=O)C2C(=O)CCCC2=O)c(Cl)c1COCC(F)(F)F,inactive

# Tested on: not listed separately
# Experiment: ATG_GAL4_TRANS: Attagene TRANS-FACTORIAL HepG2 Assay for GAL4 (Internal Marker) (AID 2282976)
# Settings: HepG2 Attagene TRANS GAL4 internal marker reporter
# Summary of the method: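 In transfected human HepG2 liver cells dosed 24 h, GAL4 reporter mRNA serves as a baseline marker. Detection by RT-PCR with fluorescent capillary electrophoresis, activity fitted upward relative to DMSO.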
row,Structure (SMILES),outcome
1,CCN(N=O)C(N)=O,inactive
2,Brc1ccc(Br)cc1,inactive
3,CCOc1cc(C=O)ccc1O,inactive
4,CCCCCCCCBr,inactive
5,N#Cc1ccncc1,inactive
6,Clc1cccc(Cl)c1,inactive
7,FC(F)OCC(F)(F)C(F)(F)F,inactive
8,CC(C)[C@H](C(=O)OC(C#N)c1cccc(Oc2ccccc2)c1)c1ccc(OC(F)F)cc1 (stereo partly specified),inactive
9,CN(N=O)C(N)=O,inactive
10,OCCCCO,inactive
11,CNC(=O)N(C)c1nc2ccccc2s1,inactive
12,CCOP(=S)(OCC)O/N=C(\C#N)c1ccccc1,inactive
13,Nc1ccc(Br)cc1,inactive
14,O=c1oc2ccccc2c(O)c1C(CC(O)c1ccc(-c2ccc(Br)cc2)cc1)c1ccccc1 (stereo unspecified),inactive
15,Cc1cc(Cl)ccc1N,inactive
16,CC(F)(F)CC(F)(F)F,inactive
17,O=C(O)C1(c2ccc3c(c2)OC[C@H](Cc2ccc(-c4ccccc4)cc2)[C@H]3O)CCCC1,inactive
18,COc1ccc([N+](=O)[O-])cc1O,inactive
19,OC[C@@H](O)[C@H]1O[C@@H]2O[C@H](C(Cl)(Cl)Cl)O[C@@H]2[C@H]1O,inactive
20,C=CCOC(F)(C(F)(F)F)C(F)(F)F,inactive
21,CC(=O)CN(CC(C)=O)N=O,inactive
22,C=CCc1ccccc1O,inactive
23,O=[N+]([O-])c1cc([As](=O)(O)O)ccc1O,inactive
24,CCOC(=O)C(SP(=S)(OC)OC)c1ccccc1 (stereo unspecified),inactive
25,CCC(C)(C#N)N=NC(C)(C#N)CC (stereo unspecified),inactive
26,Cc1ccc(CCl)cc1,inactive
27,CS(=O)(=O)c1ccc(C(=O)C2C(=O)CCCC2=O)c(Cl)c1COCC(F)(F)F,inactive

# Target: Estrogen-related receptor gamma (Homo sapiens) (UniProt P62508)
# Sequence (P62508 whole entry, looked up): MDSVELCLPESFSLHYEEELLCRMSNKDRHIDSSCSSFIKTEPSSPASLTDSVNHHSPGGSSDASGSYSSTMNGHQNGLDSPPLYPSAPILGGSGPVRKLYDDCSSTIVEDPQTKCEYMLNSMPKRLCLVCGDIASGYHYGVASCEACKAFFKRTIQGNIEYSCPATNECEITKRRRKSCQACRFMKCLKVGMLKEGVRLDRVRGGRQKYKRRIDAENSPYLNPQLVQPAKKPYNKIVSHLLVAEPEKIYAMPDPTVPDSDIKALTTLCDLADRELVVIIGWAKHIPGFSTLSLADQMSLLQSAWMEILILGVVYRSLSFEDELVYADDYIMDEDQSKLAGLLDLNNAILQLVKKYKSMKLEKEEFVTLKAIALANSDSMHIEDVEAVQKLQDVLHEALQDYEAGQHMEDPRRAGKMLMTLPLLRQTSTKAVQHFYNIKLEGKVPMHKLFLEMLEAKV
# Experiment: ATG_ERRg_TRANS: Attagene TRANS-FACTORIAL HepG2 Assay for human Estrogen-Related Receptor gamma (ERRg) (AID 2282977);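 further: hits increase reporter signal over DMSO so potencies reflect activators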
# Settings: HepG2 Attagene TRANS reporter, ERRg transactivation
# Summary of the method: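 Transfect HepG2 with multiple GAL4-UAS reporter transcription units; dose chemicals 24 h; isolate RNA, reverse-transcribe with oligo(dT), PCR-amplify, label with 6-FAM, digest with HpaI; size fragments by capillary electrophoresis. DMSO serves as negative control.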
Structure (SMILES),outcome,AC50
Brc1ccc(Br)cc1,inactive,
Clc1cccc(Cl)c1,inactive,
CN(C)c1ccc(N=O)cc1,inactive,
C=CC(=O)OCC(COC(=O)C=C)(COC(=O)C=C)COC(=O)C=C,,100 µM (active)
CC(C)[C@H](C(=O)OC(C#N)c1cccc(Oc2ccccc2)c1)c1ccc(OC(F)F)cc1 (stereo partly specified),inactive,
O=[N+]([O-])c1c2ccccc2cc2ccccc12,inactive,
OCCCCO,inactive,
CCOP(=S)(OCC)O/N=C(\C#N)c1ccccc1,inactive,
Clc1cccc(Cl)c1Cl,inactive,
C=CCOC(F)(C(F)(F)F)C(F)(F)F,inactive,
C=CCc1ccccc1O,inactive,
CCOC(=O)C(SP(=S)(OC)OC)c1ccccc1 (stereo unspecified),inactive,
CCC(C)(C#N)N=NC(C)(C#N)CC (stereo unspecified),inactive,
CS(=O)(=O)c1ccc(C(=O)C2C(=O)CCCC2=O)c(Cl)c1COCC(F)(F)F,inactive,

# Target: Glucocorticoid receptor (Homo sapiens) (UniProt P04150)
# Sequence (P04150 whole entry, looked up): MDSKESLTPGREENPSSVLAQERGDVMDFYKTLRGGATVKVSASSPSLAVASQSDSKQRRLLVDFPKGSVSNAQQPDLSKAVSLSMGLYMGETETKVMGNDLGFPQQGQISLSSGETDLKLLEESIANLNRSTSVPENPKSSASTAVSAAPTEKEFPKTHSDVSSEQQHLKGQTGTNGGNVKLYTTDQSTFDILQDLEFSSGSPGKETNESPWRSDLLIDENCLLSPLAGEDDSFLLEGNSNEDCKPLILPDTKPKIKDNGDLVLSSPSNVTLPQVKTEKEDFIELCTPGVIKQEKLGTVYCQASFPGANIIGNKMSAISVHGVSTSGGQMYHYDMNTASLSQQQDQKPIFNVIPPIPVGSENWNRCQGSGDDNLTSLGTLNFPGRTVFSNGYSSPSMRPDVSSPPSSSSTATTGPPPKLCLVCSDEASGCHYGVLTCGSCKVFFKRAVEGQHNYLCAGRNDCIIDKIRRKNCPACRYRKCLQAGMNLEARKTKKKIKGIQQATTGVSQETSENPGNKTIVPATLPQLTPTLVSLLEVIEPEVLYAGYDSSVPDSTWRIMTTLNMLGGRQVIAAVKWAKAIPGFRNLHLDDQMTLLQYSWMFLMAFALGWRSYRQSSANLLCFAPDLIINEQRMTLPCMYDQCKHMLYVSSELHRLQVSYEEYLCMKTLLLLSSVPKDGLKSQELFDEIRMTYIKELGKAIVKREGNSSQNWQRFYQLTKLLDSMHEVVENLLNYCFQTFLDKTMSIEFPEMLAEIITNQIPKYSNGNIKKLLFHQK
# Experiment: ATG_GR_TRANS: Attagene TRANS-FACTORIAL HepG2 Assay for human Glucocorticoid Receptor (GR) (AID 2282978);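 further: activators score as hits since higher reporter transcript over DMSO is fitted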
# Settings: HepG2 Attagene TRANS GR reporter, mRNA transcription
# Summary of the method: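 HepG2 cells transiently transfected with GAL4-UAS reporter units and exogenous GR-Gal4 chimera, dosed 24 h. Reporter mRNA by RT-PCR, FAM labeling, HpaI digest and capillary electrophoresis; gain-of-signal fit versus DMSO.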
Structure (SMILES),outcome,AC50
CCN(N=O)C(N)=O,inactive,
CCOc1cc(C=O)ccc1O,inactive,
CCCCCCCCBr,inactive,
N#Cc1ccncc1,inactive,
Clc1cccc(Cl)c1,inactive,
CN(C)c1ccc(N=O)cc1,inactive,
CC(C)[C@H](C(=O)OC(C#N)c1cccc(Oc2ccccc2)c1)c1ccc(OC(F)F)cc1 (stereo partly specified),inactive,
CN(N=O)C(N)=O,inactive,
CCCSP(=S)(OCC)Oc1ccc(Cl)cc1Cl (stereo unspecified),inactive,
CNC(=O)N(C)c1nc2ccccc2s1,inactive,
CCOP(=S)(OCC)O/N=C(\C#N)c1ccccc1,inactive,
Nc1ccc(Br)cc1,,100 µM (active)
O=c1oc2ccccc2c(O)c1C(CC(O)c1ccc(-c2ccc(Br)cc2)cc1)c1ccccc1 (stereo unspecified),,173 µM (active)
Cc1cc(Cl)ccc1N,inactive,
CC(F)(F)CC(F)(F)F,inactive,
COc1ccc([N+](=O)[O-])cc1O,inactive,
Cc1cc(C(C)(C)c2ccc(O)c(C)c2)ccc1O,inactive,
C=CCOC(F)(C(F)(F)F)C(F)(F)F,inactive,
CC(=O)CN(CC(C)=O)N=O,inactive,
C=CCc1ccccc1O,inactive,
O=[N+]([O-])c1cc([As](=O)(O)O)ccc1O,inactive,
Cc1ccc(CCl)cc1,inactive,
CS(=O)(=O)c1ccc(C(=O)C2C(=O)CCCC2=O)c(Cl)c1COCC(F)(F)F,inactive,

# Target: Bile acid receptor (Homo sapiens) (UniProt Q96RI1)
# Sequence (Q96RI1 whole entry, looked up): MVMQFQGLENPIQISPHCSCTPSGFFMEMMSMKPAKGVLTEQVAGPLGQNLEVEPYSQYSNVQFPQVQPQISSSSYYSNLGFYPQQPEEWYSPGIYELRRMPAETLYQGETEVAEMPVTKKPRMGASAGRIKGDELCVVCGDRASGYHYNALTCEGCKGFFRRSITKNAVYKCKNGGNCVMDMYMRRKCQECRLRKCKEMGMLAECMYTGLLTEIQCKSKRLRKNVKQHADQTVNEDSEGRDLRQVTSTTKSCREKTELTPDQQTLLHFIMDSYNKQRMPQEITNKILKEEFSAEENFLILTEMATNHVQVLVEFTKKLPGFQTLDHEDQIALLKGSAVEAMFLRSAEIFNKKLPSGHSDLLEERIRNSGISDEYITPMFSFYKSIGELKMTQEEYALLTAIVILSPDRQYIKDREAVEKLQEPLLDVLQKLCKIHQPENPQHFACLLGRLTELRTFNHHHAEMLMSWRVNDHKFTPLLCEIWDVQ
# Experiment: ATG_FXR_TRANS: Attagene TRANS-FACTORIAL HepG2 Assay for Farnesoid X Receptor (FXR) (AID 2282979);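 further: hits raise reporter mRNA above DMSO so AC50 marks FXR activation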
# Settings: HepG2 Attagene TRANS FXR-GAL4 reporter transcription
# Summary of the method: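 Reporter transcripts from transfected HepG2 cells were measured 24 h after dosing, using RT-PCR with capillary electrophoresis of 6-FAM-labelled fragments. The read-out reflects activity of exogenous FXR-Gal4 chimera on GAL4-UAS units, with induction relative to DMSO.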
Structure (SMILES),outcome,AC50
CCN(N=O)C(N)=O,inactive,
C=C(C)[C@@H]1CC=C(C=O)CC1,inactive,
CCCCCCCCBr,inactive,
C=CC(=O)OCC(COC(=O)C=C)(COC(=O)C=C)COC(=O)C=C,inactive,
CN(N=O)C(N)=O,inactive,
CCOC(=O)CCN(SN(C)C(=O)Oc1cccc2c1OC(C)(C)C2)C(C)C,inactive,
N#Cc1ccccc1Cl,inactive,
CNC(=O)N(C)c1nc2ccccc2s1,inactive,
Nc1ccc(Br)cc1,inactive,
O=c1oc2ccccc2c(O)c1C(CC(O)c1ccc(-c2ccc(Br)cc2)cc1)c1ccccc1 (stereo unspecified),inactive,
CC(F)(F)CC(F)(F)F,inactive,
O=C(O)C1(c2ccc3c(c2)OC[C@H](Cc2ccc(-c4ccccc4)cc2)[C@H]3O)CCCC1,inactive,
COc1ccc([N+](=O)[O-])cc1O,inactive,
Cc1cc(C(C)(C)c2ccc(O)c(C)c2)ccc1O,,4.72 µM (active)
C=CCc1ccccc1O,inactive,
CCOC(=O)C(SP(=S)(OC)OC)c1ccccc1 (stereo unspecified),,30.7 µM (active)
Cc1ccc(CCl)cc1,inactive,

# Reference: PubChem BioAssay (EPA / NIEHS)
